The source made the active and inactive calls. The calls were made as follows: active = hit-call score of the fitted dose curve at least 0.9, where 1 is the maximum; inactive = score below 0.9.
Tests used:
[1] = CEETOX_H295R_ESTRADIOL: CeeTox H295R High-throughput Steroidogenesis Assay for Estradiol (AID 2283440); details: actives raise or lower the signal;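 also: estradiol secreted into medium quantified by LC-MS/MS after dansyl derivatisation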
Summary of the method: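 Readout is estradiol in conditioned medium, quantified by reverse-phase HPLC-MS/MS against a 7-point standard curve. Cells: H295R, forskolin-stimulated, then dosed 48 h in 0.1% DMSO; activity fitted in both directions relative to DMSO.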

[2] = CEETOX_H295R_ESTRONE: CeeTox H295R High-throughput Steroidogenesis Assay for Estrone (AID 2283441); details: actives raise or lower the signal;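 as to AC50: human adrenal H295R cells prestimulated with forskolin for two days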
Summary of the method: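 Estrone secreted into medium quantified by LC-MS/MS after dansyl chloride derivatization, following 48 h chemical exposure (0.1% DMSO final) of forskolin-prestimulated (10 uM, 48 h) H295R cells; gain or loss fitted against DMSO; MTT viability in same wells.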

[3] = CEETOX_H295R_PROG: CeeTox H295R High-throughput Steroidogenesis Assay for Progesterone (PROG) (AID 2283442); details: actives raise or lower the signal;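 as to AC50: human H295R adrenal cells primed with 10 µM forskolin before dosing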
Summary of the method: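 Measured analyte is progesterone secreted by H295R cells at 48 h of chemical treatment, following 10 uM forskolin priming. Quantitation used HPLC-MS/MS against a 7-point standard curve; cytotoxicity was checked by MTT absorbance.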

[4] = read-out: Tumor necrosis factor receptor superfamily member 6 (Homo sapiens) (UniProt P25445); test: LTEA_HepaRG_FAS: Life Technologies and Expression Analysis (LTEA) Assay for Fas cell surface death receptor (FAS) using HepaRG (AID 2283447); details: mRNA level, 48 h; actives raise or lower the signal
Summary of the method: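 FAS transcript level was measured by TaqMan qRT-PCR against three housekeeping genes after 48 h chemical exposure. Cells were HepaRG, 0.5% DMSO vehicle, with a top concentration of 100 uM and half-log dilutions over eight points, in duplicate.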

[5] = read-out: Fatty acid synthase (Homo sapiens) (UniProt P49327); test: LTEA_HepaRG_FASN: Life Technologies and Expression Analysis (LTEA) Assay for Fatty Acid Synthase (FASN) using HepaRG (AID 2283448); details: mRNA level, 48 h; actives raise or lower the signal;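 as to AC50: differentiated human HepaRG liver cells in serum-free induction medium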
Summary of the method: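 Cells were plated, cultured 48 h, switched to serum-free induction medium, then dosed in duplicate (max 100 uM, half-log dilutions, 0.5% DMSO) for 48 h. RNA was then isolated and FASN quantified by qRT-PCR.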

[6] = read-out: Cyclin D2 (CCND2), CCND2 (gene 894); test: LTEA_HepaRG_CCND2: Life Technologies and Expression Analysis (LTEA) Assay for Cyclin D2 (CCND2) using HepaRG (AID 2283449); details: mRNA level, 48 h; actives raise or lower the signal
Summary of the method: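 CCND2 transcript levels, quantified by qRT-PCR and normalised to three housekeeping genes, were fitted bidirectionally against 0.5% DMSO. HepaRG cultures were dosed 48 h in duplicate with an 8-point half-log series up to 100 uM.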

[7] = read-out: Cyclin D1 (CCND1), CCND1 (gene 595); test: LTEA_HepaRG_CCND1: Life Technologies and Expression Analysis (LTEA) Assay for Cyclin D1 (CCND1) using HepaRG (AID 2283451); details: mRNA level, 48 h; actives raise or lower the signal;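 as to AC50: differentiated human HepaRG liver cells in serum-free induction medium; TaqMan qRT-PCR transcript level normalised to ACTB GAPDH and POLR2A housekeeping genes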
Summary of the method: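 Expression change is measured by qRT-PCR in HepaRG cells after 48 h treatment across eight concentrations topping at 100 uM, with duplicate wells and DMSO (0.5%) serving as baseline for bidirectional fitting.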

[8] = read-out: catalase (CAT), CAT (gene 847); test: LTEA_HepaRG_CAT: Life Technologies and Expression Analysis (LTEA) Assay for catalase (CAT) using HepaRG (AID 2283452); details: mRNA level, 48 h; actives raise or lower the signal;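 as to AC50: TaqMan qRT-PCR signal normalized to ACTB GAPDH and POLR2A housekeeping genes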
Summary of the method: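 Expression of CAT was quantified by TaqMan qRT-PCR with ACTB/GAPDH/POLR2A normalization after 48 h chemical exposure of HepaRG. Eight-point half-log series, top 100 uM, in 0.5% DMSO; gain or loss fitted against vehicle.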

[9] = read-out: flavin-containing dimethylaniline monooxygenases 3 (FMO3), FMO3 (gene 2328); test: LTEA_HepaRG_FMO3: Life Technologies and Expression Analysis (LTEA) Assay for flavin-containing dimethylaniline monooxygenases 3 (FMO3) using HepaRG (AID 2283453); details: mRNA level, 48 h; actives raise or lower the signal;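 as to AC50: differentiated human HepaRG liver cells in serum-free induction medium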
Summary of the method: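 FMO3 transcript quantified by TaqMan qRT-PCR against three housekeeping genes after 48 h chemical exposure of HepaRG cells. Eight-point half-log series, top 100 uM, 0.5% DMSO vehicle; phenobarbital 1mM induction control; up- or down-regulation fitted.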

[10] = read-out: Cytochrome P450 (CYP1A1), CYP1A1 (gene 1543); test: LTEA_HepaRG_CYP1A1: Life Technologies and Expression Analysis (LTEA) Assay for Cytochrome P450 (CYP1A1) using HepaRG (AID 2283454); details: mRNA level, 48 h; actives raise or lower the signal
Summary of the method: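 Using HepaRG cultures with 0.5% DMSO as vehicle, eight-concentration exposures (max 100 uM) lasted 48 h. Transcript levels were measured by TaqMan qRT-PCR and normalized to ACTB, GAPDH and POLR2A.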

[11] = read-out: CFLAR gene, CFLAR (gene 8837); test: LTEA_HepaRG_CFLAR: Life Technologies and Expression Analysis (LTEA) Assay for CFLAR gene using HepaRG (AID 2283455); details: mRNA level, 48 h; actives raise or lower the signal
Summary of the method: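 Transcript level by qRT-PCR (normalized to ACTB, GAPDH and POLR2A) after 48 h chemical exposure of HepaRG cells, top concentration 100 uM with half-log steps, 0.5% DMSO vehicle, duplicates; fitted bidirectionally against DMSO baseline.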

[12] = read-out: Forkhead box O1 (FOXO1), FOXO1 (gene 2308); test: LTEA_HepaRG_FOXO1: Life Technologies and Expression Analysis (LTEA) Assay for Forkhead box O1 (FOXO1) using HepaRG (AID 2283456); details: mRNA level, 48 h; actives raise or lower the signal
Summary of the method: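 FOXO1 transcript quantified by qRT-PCR after 48 h chemical exposure (top 100 uM, half-log steps, 0.5% DMSO) of HepaRG cells, housekeeping-normalized (ACTB/GAPDH/POLR2A). Changes fitted in both directions relative to vehicle.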

[13] = read-out: growth arrest and DNA damage 45 (GADD45A), GADD45A (gene 1647); test: LTEA_HepaRG_GADD45A: Life Technologies and Expression Analysis (LTEA) Assay for growth arrest and DNA damage 45 (GADD45A) using HepaRG (AID 2283458); details: mRNA level, 48 h; actives raise or lower the signal
Summary of the method: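 Transcript induction or loss, quantified by TaqMan qRT-PCR against three housekeeping genes, is the read-out. HepaRG cells received chemicals for 48 h across eight half-log concentrations from 100 uM in 0.5% DMSO; gain and loss fitted relative to DMSO.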

[14] = read-out: Forkhead box O3 (FOXO3), FOXO3 (gene 2309); test: LTEA_HepaRG_FOXO3: Life Technologies and Expression Analysis (LTEA) Assay for Forkhead box O3 (FOXO3) using HepaRG (AID 2283459); details: mRNA level, 48 h; actives raise or lower the signal
Summary of the method: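 FOXO3 transcript measured by qRT-PCR (normalized to ACTB, GAPDH, POLR2A) after 48 h exposure of HepaRG cells in serum-free induction medium. Duplicates, eight half-log concentrations up to 100 uM, 0.5% DMSO; gain or loss fitted against DMSO.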

[15] = read-out: ABC Transporter (ABCB1), ABCB1 (gene 5243); test: LTEA_HepaRG_ABCB1: Life Technologies and Expression Analysis (LTEA) Assay for ABC Transporter (ABCB1) using HepaRG (AID 2283460); details: mRNA level, 48 h; actives raise or lower the signal
Summary of the method: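 ABCB1 transcript level measured by TaqMan qRT-PCR against three housekeeping genes after 48 h chemical exposure of differentiated HepaRG cells. Top concentration 100 uM, half-log steps, eight points, 0.5% DMSO vehicle; bidirectional fit relative to DMSO.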

[16] = read-out: growth arrest and DNA damage 45 (GADD45B), GADD45B (gene 4616); test: LTEA_HepaRG_GADD45B: Life Technologies and Expression Analysis (LTEA) Assay for growth arrest and DNA damage 45 (GADD45B) using HepaRG (AID 2283461); details: mRNA level, 48 h; actives raise or lower the signal
Summary of the method: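 Human HepaRG monolayers receive chemicals for 48 h at eight half-log concentrations, highest 100 uM, in 0.5% DMSO. Expression is measured by TaqMan qRT-PCR and normalized to ACTB, GAPDH and POLR2A.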

[17] = read-out: ABC Transporter (ABCC3), ABCC3 (gene 8714); test: LTEA_HepaRG_ABCC3: Life Technologies and Expression Analysis (LTEA) Assay for ABC Transporter (ABCC3) using HepaRG (AID 2283462); details: mRNA level, 48 h; actives raise or lower the signal
Summary of the method: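 Transcriptional change of ABCC3 in HepaRG after 48 h treatment, determined by qRT-PCR normalized to endogenous controls. Concentrations spanned eight half-log steps to 100 uM in 0.5% DMSO.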

[18] = read-out: ABC Transporter (ABCB11), ABCB11 (gene 8647); test: LTEA_HepaRG_ABCB11: Life Technologies and Expression Analysis (LTEA) Assay for ABC Transporter (ABCB11) using HepaRG (AID 2283463); details: mRNA level, 48 h; actives raise or lower the signal
Summary of the method: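 ABCB11 transcript levels quantified by TaqMan qRT-PCR against three housekeeping genes after 48 h chemical exposure of HepaRG cultures. Concentrations up to 100 uM in half-log steps, 0.5% DMSO vehicle; both induction and suppression scored.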

[19] = read-out: Cyclin Dependent Kinase Inhibitor 1A (CDKN1A), CDKN1A (gene 1026); test: LTEA_HepaRG_CDKN1A: Life Technologies and Expression Analysis (LTEA) Assay for Cyclin Dependent Kinase Inhibitor 1A (CDKN1A) using HepaRG (AID 2283450); details: mRNA level, 48 h; actives raise or lower the signal
Summary of the method: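 Gain or loss of CDKN1A transcript is scored by bidirectional fitting against 0.5% DMSO vehicle. Human HepaRG cultures receive chemicals for 48 h across an 8-point series peaking at 100 uM; expression comes from qRT-PCR.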

[20] = CEETOX_H295R_TESTO: CeeTox H295R High-throughput Steroidogenesis Assay for Testosterone (TESTO) (AID 2283457); details: actives raise or lower the signal
Summary of the method: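 Steroidogenesis in H295R cells following OECD 456 with minor changes; 48 h exposure. Medium testosterone by HPLC-MS/MS, DMSO as baseline, with MTT viability run in parallel.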

Chain of Fatty acid synthase (Homo sapiens) (P49327 whole entry, looked up): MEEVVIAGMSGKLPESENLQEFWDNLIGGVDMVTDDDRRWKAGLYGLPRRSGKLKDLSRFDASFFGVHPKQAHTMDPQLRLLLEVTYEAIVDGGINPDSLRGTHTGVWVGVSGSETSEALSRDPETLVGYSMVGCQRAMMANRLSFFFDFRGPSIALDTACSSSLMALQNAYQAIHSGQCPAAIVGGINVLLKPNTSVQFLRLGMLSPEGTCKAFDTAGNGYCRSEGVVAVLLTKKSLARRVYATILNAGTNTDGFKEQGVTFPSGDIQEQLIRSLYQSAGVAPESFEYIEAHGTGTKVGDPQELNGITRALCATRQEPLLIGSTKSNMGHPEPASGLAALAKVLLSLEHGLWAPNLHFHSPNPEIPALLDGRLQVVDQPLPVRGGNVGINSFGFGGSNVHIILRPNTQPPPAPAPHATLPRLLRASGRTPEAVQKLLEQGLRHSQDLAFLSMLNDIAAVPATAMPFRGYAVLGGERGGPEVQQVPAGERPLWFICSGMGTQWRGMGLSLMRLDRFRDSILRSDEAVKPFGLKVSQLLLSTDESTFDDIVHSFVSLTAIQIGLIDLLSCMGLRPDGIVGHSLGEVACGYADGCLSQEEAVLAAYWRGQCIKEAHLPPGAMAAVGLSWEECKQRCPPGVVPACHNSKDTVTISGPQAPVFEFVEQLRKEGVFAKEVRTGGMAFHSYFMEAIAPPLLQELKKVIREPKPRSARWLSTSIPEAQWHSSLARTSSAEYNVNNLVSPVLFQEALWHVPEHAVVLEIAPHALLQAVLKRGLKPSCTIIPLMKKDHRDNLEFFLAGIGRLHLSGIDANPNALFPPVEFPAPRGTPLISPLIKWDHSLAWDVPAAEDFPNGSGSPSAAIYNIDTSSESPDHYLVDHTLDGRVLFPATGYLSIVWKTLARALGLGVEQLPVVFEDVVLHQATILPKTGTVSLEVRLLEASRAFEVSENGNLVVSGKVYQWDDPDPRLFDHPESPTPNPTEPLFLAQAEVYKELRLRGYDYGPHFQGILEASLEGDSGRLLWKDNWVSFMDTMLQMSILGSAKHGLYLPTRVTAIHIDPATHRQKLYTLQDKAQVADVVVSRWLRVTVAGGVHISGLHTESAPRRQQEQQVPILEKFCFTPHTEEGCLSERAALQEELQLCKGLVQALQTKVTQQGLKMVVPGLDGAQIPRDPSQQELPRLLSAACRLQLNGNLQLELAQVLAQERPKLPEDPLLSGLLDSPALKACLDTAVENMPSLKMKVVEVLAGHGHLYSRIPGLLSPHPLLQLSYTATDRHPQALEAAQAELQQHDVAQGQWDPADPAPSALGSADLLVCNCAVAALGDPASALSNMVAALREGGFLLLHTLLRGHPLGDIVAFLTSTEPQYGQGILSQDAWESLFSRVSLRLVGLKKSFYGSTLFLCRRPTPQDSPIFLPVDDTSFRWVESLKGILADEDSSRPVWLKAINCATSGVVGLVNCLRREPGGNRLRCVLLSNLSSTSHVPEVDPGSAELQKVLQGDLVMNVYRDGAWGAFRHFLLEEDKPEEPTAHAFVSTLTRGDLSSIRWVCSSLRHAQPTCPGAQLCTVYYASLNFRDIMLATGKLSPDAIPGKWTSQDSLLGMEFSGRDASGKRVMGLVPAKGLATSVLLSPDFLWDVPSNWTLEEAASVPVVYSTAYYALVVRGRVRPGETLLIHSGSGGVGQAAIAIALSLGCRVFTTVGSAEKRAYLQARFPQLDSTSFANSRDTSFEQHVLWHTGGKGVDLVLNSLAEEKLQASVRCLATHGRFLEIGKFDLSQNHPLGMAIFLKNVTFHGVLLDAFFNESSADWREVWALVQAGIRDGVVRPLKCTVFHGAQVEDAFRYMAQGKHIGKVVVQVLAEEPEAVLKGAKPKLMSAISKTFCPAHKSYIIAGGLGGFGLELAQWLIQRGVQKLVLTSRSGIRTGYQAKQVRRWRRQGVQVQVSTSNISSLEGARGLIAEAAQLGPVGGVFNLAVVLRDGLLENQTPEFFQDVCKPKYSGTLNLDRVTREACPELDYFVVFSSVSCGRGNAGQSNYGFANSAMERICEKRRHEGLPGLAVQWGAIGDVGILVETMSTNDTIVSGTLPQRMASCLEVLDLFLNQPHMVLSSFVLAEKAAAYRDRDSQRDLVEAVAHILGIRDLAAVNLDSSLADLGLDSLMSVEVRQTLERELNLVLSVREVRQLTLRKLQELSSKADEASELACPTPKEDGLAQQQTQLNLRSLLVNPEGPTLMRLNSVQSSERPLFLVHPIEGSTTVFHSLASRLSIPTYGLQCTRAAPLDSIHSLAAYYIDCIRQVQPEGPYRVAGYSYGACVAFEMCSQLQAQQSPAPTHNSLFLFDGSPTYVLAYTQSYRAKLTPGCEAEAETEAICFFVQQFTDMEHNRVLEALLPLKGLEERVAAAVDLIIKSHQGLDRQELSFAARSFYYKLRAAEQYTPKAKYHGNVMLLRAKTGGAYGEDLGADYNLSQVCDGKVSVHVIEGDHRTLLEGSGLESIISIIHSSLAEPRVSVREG

Clc1ccccc1C(c1ccccc1)(c1ccccc1)n1ccnc1
AC50 [1]: 0.244 µM (active) | AC50 [2]: 0.41 µM (active) | AC50 [3]: 0.00734 µM (active) | outcome [4]: inactive | AC50 [5]: 23.1 µM (active) | outcome [6]: inactive | AC50 [7]: 82.1 µM (active) | AC50 [8]: 21 µM (active) | AC50 [9]: 96.5 µM (active) | AC50 [10]: 9.17 µM (active) | outcome [11]: inactive | outcome [12]: inactive | outcome [13]: inactive | outcome [14]: inactive | AC50 [15]: 15.8 µM (active) | outcome [16]: inactive | AC50 [17]: 78.3 µM (active) | AC50 [18]: 28.6 µM (active)

CC[C@@H]1C[C@H](N(Cc2cc(C(F)(F)F)cc(C(F)(F)F)c2)C(C)=O)c2cc(C(F)(F)F)ccc2N1C(=O)OC(C)C
outcome [4]: inactive | outcome [5]: inactive | outcome [6]: inactive | outcome [19]: inactive | outcome [7]: inactive | outcome [8]: inactive | AC50 [10]: 16.7 µM (active) | outcome [11]: inactive | outcome [12]: inactive | outcome [13]: inactive | outcome [14]: inactive | AC50 [15]: 0.429 µM (active) | outcome [17]: inactive | outcome [18]: inactive

CCCCCCCCCCCCO
outcome [4]: inactive | outcome [5]: inactive | outcome [6]: inactive | outcome [7]: inactive | outcome [8]: inactive | outcome [9]: inactive | outcome [10]: inactive | outcome [11]: inactive | outcome [12]: inactive | outcome [13]: inactive | outcome [14]: inactive | outcome [15]: inactive | outcome [17]: inactive | outcome [18]: inactive

CCCCCCCCOC(=O)c1cc(O)c(O)c(O)c1
outcome [1]: inactive | outcome [2]: inactive | AC50 [3]: 2.44 µM (active) | outcome [4]: inactive | outcome [5]: inactive | outcome [6]: inactive | outcome [19]: inactive | outcome [7]: inactive | outcome [8]: inactive | outcome [9]: inactive | AC50 [10]: 50 µM (active) | outcome [11]: inactive | outcome [12]: inactive | outcome [13]: inactive | outcome [14]: inactive | outcome [15]: inactive | outcome [17]: inactive | outcome [18]: inactive

O=C1CCC(C2CCCCC2)CC1
outcome [3]: inactive | outcome [5]: inactive | outcome [6]: inactive | outcome [7]: inactive | AC50 [10]: 50 µM (active) | outcome [11]: inactive | outcome [12]: inactive | outcome [13]: inactive | outcome [14]: inactive | outcome [15]: inactive | outcome [17]: inactive | outcome [18]: inactive

O=C(O)Cn1c(=O)n(Cc2ccc(Br)cc2F)c(=O)c2ccc(Cl)cc21
outcome [1]: inactive | outcome [2]: inactive | AC50 [3]: 73.3 µM (active) | outcome [4]: inactive | outcome [5]: inactive | outcome [6]: inactive | outcome [19]: inactive | outcome [7]: inactive | outcome [8]: inactive | AC50 [10]: 87.8 µM (active) | outcome [11]: inactive | outcome [12]: inactive | outcome [20]: inactive | outcome [13]: inactive | outcome [14]: inactive | AC50 [15]: 9.92 µM (active) | outcome [17]: inactive | outcome [18]: inactive

CCCCOC(=O)c1ccc(O)cc1
AC50 [3]: 3.6 µM (active) | outcome [5]: inactive | outcome [19]: inactive | outcome [7]: inactive | outcome [8]: inactive | outcome [9]: inactive | outcome [10]: inactive | outcome [11]: inactive | outcome [12]: inactive | outcome [20]: inactive | outcome [13]: inactive | outcome [14]: inactive | outcome [15]: inactive | outcome [17]: inactive | outcome [18]: inactive

— PubChem BioAssay (EPA / NIEHS)
